Holding throughout (assay): growth (OD600 after 10 h); higher = more growth (less inhibition)
Assay [1] concerns E. coli TESEC Alr+ wild-type control. The conditions noted are these: compound 0.1 mM; raw OD600 reference: median of DMSO wells 0.241, cell-free background 0.041. On the procedure: (§1)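 TESEC Mtb Alr E. coli, or the Alr+ wild-type control, in 384-well plates with Prestwick library compounds at 0.1 mM and 1% DMSO, across arabinose induction levels of 1E3 to 1E7 nM. Growth is read as OD600 after 10 h at 37 °C in triplicate biological replicates.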

Assay [2] concerns E. coli TESEC Mtb Alr. The settings on record: compound 0.1 mM. The procedure:
as §1

The next assay has as its system E. coli TESEC Mtb Asd. The settings on record: compound 0.1 mM. The procedure:
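TESEC E. coli strains in which the native enzyme is deleted and replaced by arabinose-inducible Mtb Asd, DapB, CysH or TrpD, each grown in its selective medium. Strains were screened against the Prestwick library at 0.1 mM and 1% DMSO in 384-well format at low and high arabinose induction. Growth is read as OD600 after 10 h in triplicate.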

Assay [3] deals with E. coli TESEC Alr+ wild-type control. The conditions noted are these: compound 0.1 mM; raw OD600 reference: median of DMSO wells 0.49, cell-free background 0.052. The procedure: (§2)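 TESEC Mtb Alr E. coli (ΔaraC ΔtolC ΔentC Δalr ΔdadX, arabinose-inducible Mtb Alr) or the Alr+ wild-type control strain, grown in defined M9-fructose medium without D-alanine in 96-well plates with Prestwick library compounds at 0.1 mM and 1% DMSO. Low Alr induction is 0.1 µM arabinose and high induction is 10 mM arabinose.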

For assay [4], the system named is E. coli TESEC Mtb Alr. The conditions noted are these: compound 0.1 mM. The procedure:
as §2
This is another data set of the same source.

Setting [5] is: arabinose 1000 nM, raw OD600 reference: median of DMSO wells 0.294, cell-free background 0.041.
[6] abbreviates: arabinose 10000 nM, raw OD600 reference: median of DMSO wells 0.264, cell-free background 0.041.
Setting [7] is: arabinose 100000 nM, raw OD600 reference: median of DMSO wells 0.201, cell-free background 0.041.
The mark [8] stands for this setting: arabinose 1000000 nM, raw OD600 reference: median of DMSO wells 0.193, cell-free background 0.041.
The mark [9] stands for this setting: arabinose 10000000 nM, raw OD600 reference: median of DMSO wells 0.146, cell-free background 0.041.
Where [10] appears, read: arabinose induction (level): High, raw OD600 reference: median of DMSO wells 0.331, cell-free background 0.041.
[11] abbreviates: arabinose induction (level): Low, raw OD600 reference: median of DMSO wells 0.417, cell-free background 0.041.
Where [12] appears, read: arabinose 100 nM, raw OD600 reference: median of DMSO wells 0.413, cell-free background 0.052.
Setting [13] is: arabinose 10000000 nM, raw OD600 reference: median of DMSO wells […], cell-free background 0.052.

SMILES strings stand for the structures. Where a name gives a salt, the structure may show the parent alone. ± gives the standard deviation of the averaged measurements.

In the case of `O=C(O)c1ccccc1Nc1cccc(C(F)(F)F)c1` [Flufenamic acid], the growth turned out to be 0.0528 ± 0.00081 in assay [1]; 0.05003 ± 0.00047 in the assay on E. coli TESEC Mtb Alr [2] (setting [5]); 0.04063 ± 0.00038 with E. coli TESEC Mtb Alr [2] (setting [6]); 0.0593 ± 0.0024 with E. coli TESEC Mtb Alr [2] (setting [7]); 0.04467 ± 0.00032 with E. coli TESEC Mtb Alr [2] (setting [8]); 0.05807 ± 0.00038 in the assay with E. coli TESEC Mtb Alr [2] (setting [9]). Besides, the growth in the assay on E. coli TESEC Mtb Asd (setting [10]) turned out to be 0.0691 ± 0.017; in the assay with E. coli TESEC Mtb Asd (setting [11]), 0.0784 ± 0.0046; in assay [3], 0.114 ± 0.0046; in the assay with E. coli TESEC Mtb Alr [4] (setting [12]) it was 0.0904 ± 0.038; in the assay on E. coli TESEC Mtb Alr [4] (setting [13]), 0.0543 ± 0.00078.
`Cc1cccc(Nc2ccccc2C(=O)O)c1C` [Mefenamic acid]: the growth in assay [1] is 0.134 ± 0.0041; with E. coli TESEC Mtb Alr [2] (setting [5]), 0.135 ± 0.0024; in the assay on E. coli TESEC Mtb Alr [2] (setting [6]), 0.04523 ± 0.00015; with E. coli TESEC Mtb Alr [2] (setting [7]), 0.141 ± 0.002; in the assay with E. coli TESEC Mtb Alr [2] (setting [8]), 0.103 ± 0.0072; in the assay with E. coli TESEC Mtb Alr [2] (setting [9]), 0.132 ± 0.0029. Moreover, the growth with E. coli TESEC Mtb Asd (setting [10]) was determined as 0.232 ± 0.03; in the assay on E. coli TESEC Mtb Asd (setting [11]), 0.26 ± 0.047; in assay [3], 0.158 ± 0.011; in the assay on E. coli TESEC Mtb Alr [4] (setting [12]), 0.169 ± 0.094; in the assay with E. coli TESEC Mtb Alr [4] (setting [13]) it was 0.149 ± 0.011.
As to `CC(C)[C@H]1CC[C@H](C(=O)N[C@H](Cc2ccccc2)C(=O)O)CC1` [Nateglinide], the growth in assay [1] turned out to be 0.181 ± 0.0028; in the assay on E. coli TESEC Mtb Alr [2] (setting [5]), 0.277 ± 0.0054; with E. coli TESEC Mtb Alr [2] (setting [6]), 0.246 ± 0.019; with E. coli TESEC Mtb Alr [2] (setting [7]), 0.169 ± 0.0079; in the assay with E. coli TESEC Mtb Alr [2] (setting [8]) it was 0.114 ± 0.0027; with E. coli TESEC Mtb Alr [2] (setting [9]) it was 0.147 ± 0.0056. Further, the growth came to 0.229 ± 0.039 in the assay on E. coli TESEC Mtb Asd (setting [10]); 0.23 ± 0.021 in the assay on E. coli TESEC Mtb Asd (setting [11]); 0.6242 ± 0.0051 in assay [3]; 0.22 ± 0.16 with E. coli TESEC Mtb Alr [4] (setting [12]); 0.284 ± 0.009 in the assay with E. coli TESEC Mtb Alr [4] (setting [13]).
Turning to `CCCCCNC(=N)N/N=C/c1c[nH]c2ccc(OC)cc12` [Tegaserod maleate], the growth in assay [1] came out at 0.0464 ± 0.0039; with E. coli TESEC Mtb Alr [2] (setting [5]), 0.047 ± 0.0021; in the assay on E. coli TESEC Mtb Alr [2] (setting [6]), 0.0443 ± 0.00086; in the assay on E. coli TESEC Mtb Alr [2] (setting [7]), 0.0455 ± 0.0016; in the assay with E. coli TESEC Mtb Alr [2] (setting [8]), 0.0451 ± 0.0011; in the assay with E. coli TESEC Mtb Alr [2] (setting [9]), 0.0474 ± 0.0038. In addition, the growth in the assay on E. coli TESEC Mtb Asd (setting [10]) stood at 0.0504 ± 0.0014; in the assay with E. coli TESEC Mtb Asd (setting [11]), 0.0483 ± 0.0011; in assay [3], 0.0476 ± 0.00066; with E. coli TESEC Mtb Alr [4] (setting [12]) it was 0.0508 ± 0.00065; in the assay on E. coli TESEC Mtb Alr [4] (setting [13]) it was 0.0554 ± 0.00072.
Regarding `CN(Cc1cc(Br)cc(Br)c1N)C1CCCCC1` [Bromhexine hydrochloride], the growth in assay [1] worked out at 0.0422 ± 0.0023; in the assay on E. coli TESEC Mtb Alr [2] (setting [5]), 0.0459 ± 0.0083; with E. coli TESEC Mtb Alr [2] (setting [6]), 0.04107 ± 0.00031; with E. coli TESEC Mtb Alr [2] (setting [7]), 0.0454 ± 0.0014; with E. coli TESEC Mtb Alr [2] (setting [8]) it was 0.0423 ± 0.00059; in the assay on E. coli TESEC Mtb Alr [2] (setting [9]), 0.0454 ± 0.00098. For the same compound, the growth in the assay with E. coli TESEC Mtb Asd (setting [10]) turned out to be 0.194 ± 0.028; in the assay on E. coli TESEC Mtb Asd (setting [11]) it was 0.0472 ± 0.0019; in assay [3], 0.0641 ± 0.0033; with E. coli TESEC Mtb Alr [4] (setting [12]), 0.0619 ± 0.0019; in the assay on E. coli TESEC Mtb Alr [4] (setting [13]) it was 0.0553 ± 0.0034.
With `N[C@@H](C(=O)N[C@@H]1C(=O)N2C(C(=O)O)=C(Cl)CS[C@H]12)c1ccccc1` [Cefaclor hydrate], the growth in assay [1] was found to be 0.264 ± 0.0067; in the assay with E. coli TESEC Mtb Alr [2] (setting [5]), 0.315 ± 0.0086; in the assay on E. coli TESEC Mtb Alr [2] (setting [6]), 0.249 ± 0.0072; in the assay on E. coli TESEC Mtb Alr [2] (setting [7]), 0.244 ± 0.025; with E. coli TESEC Mtb Alr [2] (setting [8]) it was 0.1991 ± 0.0017; in the assay with E. coli TESEC Mtb Alr [2] (setting [9]), 0.158 ± 0.021. Besides, the growth in the assay with E. coli TESEC Mtb Asd (setting [10]) is 0.333 ± 0.052; in the assay on E. coli TESEC Mtb Asd (setting [11]) it was 0.425 ± 0.067; in assay [3], 0.489 ± 0.033; in the assay with E. coli TESEC Mtb Alr [4] (setting [12]), 0.224 ± 0.036; in the assay on E. coli TESEC Mtb Alr [4] (setting [13]) it was 0.354 ± 0.032.

For the origin of these results see the supplement of paper PMC9262897, “Low-cost anti-mycobacterial drug discovery using engineered E. coli” (Nature Communications, 2022).
